According to PubChem BioAssay (NCI):
Compounds without any hit were thinned out: in the full panel of roughly 83,000, 20% have a hit.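 Each cell line was grown in a 96-well plate and treated with one concentration of compound for 48 hours. Values below 10 were considered active.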 Values without a mark were called inactive. Active and inactive are the calls of the source.

Legend:
Test in all cases: NCI-60 one-dose screen, 48 h (100 = growth as untreated, 0 = no growth, -100 = all killed)
Details in all cases: 10 µM unless noted
SK-MEL-2 melanoma = system: SK-MEL-2 melanoma
EKVX NSCLC = system: EKVX NSCLC
SN12C renal = system: SN12C renal
TK-10 renal = system: TK-10 renal
ACHN renal = system: ACHN renal
CAKI-1 renal = system: CAKI-1 renal
A498 renal = system: A498 renal
CCRF-CEM leukemia = system: CCRF-CEM leukemia
MOLT-4 leukemia = system: MOLT-4 leukemia
SR leukemia = system: SR leukemia
RPMI-8226 leukemia = system: RPMI-8226 leukemia
OVCAR-8 ovarian = system: OVCAR-8 ovarian
OVCAR-5 ovarian = system: OVCAR-5 ovarian
OVCAR-4 ovarian = system: OVCAR-4 ovarian
SK-OV-3 ovarian = system: SK-OV-3 ovarian
IGROV1 ovarian = system: IGROV1 ovarian
OVCAR-3 ovarian = system: OVCAR-3 ovarian
HS 578T breast = system: HS 578T breast
NCI/ADR-RES ovarian = system: NCI/ADR-RES ovarian

| SMILES | growth (SK-MEL-2 melanoma) | growth (EKVX NSCLC) | growth (SN12C renal) | growth (TK-10 renal) | growth (ACHN renal) | growth (CAKI-1 renal) | growth (A498 renal) | growth (CCRF-CEM leukemia) | growth (MOLT-4 leukemia) | growth (SR leukemia) | growth (RPMI-8226 leukemia) | growth (OVCAR-8 ovarian) | growth (OVCAR-5 ovarian) | growth (OVCAR-4 ovarian) | growth (SK-OV-3 ovarian) | growth (IGROV1 ovarian) | growth (OVCAR-3 ovarian) | growth (HS 578T breast) | growth (NCI/ADR-RES ovarian) |
| --- | --- | --- | --- | --- | --- | --- | --- | --- | --- | --- | --- | --- | --- | --- | --- | --- | --- | --- | --- |
| O=C(O)c1ccc(-c2ccc(/C=N/Nc3nc(Nc4ccccc4)nc(N4CCCCC4)n3)o2)cc1 | 68.5% | 78.8% | 66.8% | 41.8% | 73.3% | -5.95% (active) | 72.8% | 62.8% | 79.9% | 65.5% | 43.7% | 48.7% | 94.9% | 77.1% | 92% | 45.2% | 64.8% | 40.7% | 57.7% |
| Cc1ccc(C(=O)Nc2cccc(C#Cc3cccc4[nH]nc(N)c34)c2)cc1C(F)(F)F | 29.2% | 92.4% | 65.2% | 86.6% | 44.7% | 120% | 81.2% | 52.9% | 45% | 69.3% | 66.9% | 72.1% | 59.9% | 66.6% | 84.3% | 17.9% | 82.7% | 47.4% | 74.1% |
| CCOC(=O)c1cc(C(=O)c2cc(OC)c(OC)c(OC)c2)n2ccccc12 | 40.4% | 42% | 54% | 49.3% | 58.4% | 38.9% | -1.31% (active) | 17% | 24.3% | – | 23.2% | 33.2% | 71.5% | 67.9% | 22.3% | 49.6% | -5.59% (active) | 40.1% | 10.7% |
| CC1CCN(C(=O)CCCl)c2ccccc21 (configuration not stated) | 109% | 144% | 99.7% | 95.7% | 117% | 119% | 95.8% | 104% | 118% | 113% | 114% | 96.6% | 129% | 103% | 112% | 96.9% | 115% | 87.5% | 98% |
| COc1ccc(C2CC(c3cc(OC)c(OC)c(OC)c3)=NO2)cc1OCCCCOc1cc2c(cc1OC)C(=O)N1CCC[C@H]1C=N2 (some centres not stated) | -35.2% (active) | 16.8% | 32.2% | -13.6% (active) | 0.735% (active) | – | -67.3% (active) | – | 7.66% (active) | -18.1% (active) | 17.1% | – | 17.9% | 13.8% | 22% | -21.5% (active) | 0.847% (active) | 0.334% (active) | 19.8% |
| Cc1ncc(C(=O)Nc2ccc(CN3CCN(C)CC3)c(C(F)(F)F)c2)cc1C#Cc1cnc(N)c2ncccc12 | -29.8% (active) | 42.8% | -20.3% (active) | 46.3% | 0.608% (active) | – | -6.89% (active) | -1.21% (active) | -24.9% (active) | – | -26.2% (active) | -24.7% (active) | 49.8% | -6.15% (active) | 0.896% (active) | – | 55.4% | 24.2% | 33.2% |
| C#CCNC(=O)[C@]1(C)CCC[C@@]2(C)[C@H]1CC=C1C=C(C(C)C)CC[C@@H]12 | 95.9% | 94.6% | 96.7% | 99.7% | 106% | 87.9% | 102% | 110% | 87.9% | 105% | 103% | 113% | 113% | 101% | 104% | 99.3% | 106% | 106% | 104% |
| Fc1cc(Nc2ccc3c(OCCCN4CCOCC4)cccc3n2)ccc1Cl | 88.8% | 39.9% | 62.6% | 66.1% | 52.6% | 54.8% | 54.4% | 29.2% | 3.8% (active) | 10.7% | 4.49% (active) | 73.5% | 33.5% | 53.1% | 67.7% | 36.2% | 65.1% | 40.1% | 48.5% |
| Cc1nnc(-c2ccc3c(c2)nc(/C=C/c2ccccc2)n3C2CCCCC2)o1 | 82% | 86.8% | 90.1% | 104% | 54.7% | 112% | 97.8% | – | 43.4% | 46% | 44.3% | 80.2% | 125% | 82.3% | 64.8% | 77.1% | 75.4% | 90.3% | 85.2% |
| COc1cc(/C=C/C(=O)/C=C(O)/C=C/c2ccc(OC(=O)C34CC5CC(CC(C5)C3)C4)c(OC)c2)ccc1OC(=O)C12CC3CC(CC(C3)C1)C2 | 101% | 101% | 95.5% | 97% | 99% | 91.3% | 102% | 103% | 116% | 120% | 105% | 104% | 97.1% | 104% | 114% | 92.5% | – | 94.2% | 104% |
| CC(=O)ON1CCCC(P(=O)(OCCSC(=O)C(C)(C)C)OCCSC(=O)C(C)(C)C)C1=O (configuration not stated) | 50.6% | 22.8% | 3.59% (active) | 27.2% | 20.1% | 24% | -8.82% (active) | -6.31% (active) | 15.5% | 6.15% (active) | -17.3% (active) | 10.7% | 89.2% | 29.7% | 38.6% | 16.3% | 10.4% | 19.6% | 13.2% |
| Cc1ccc(/C=C/C(=O)c2ccc(-n3cc(CN4CCN(c5cc6c(cc5F)c(=O)c(C(=O)O)cn6C5CC5)CC4)nn3)cc2)cc1 | 95.5% | 96% | 67.7% | 104% | 89.8% | 69.8% | 64.5% | 84.3% | 86% | 63.2% | 44.3% | 62.5% | 109% | 94.8% | 84.7% | 69.9% | 96% | 80.5% | 103% |
| Cc1ccc(S(=O)(=O)c2nc(-c3ccccc3)oc2Sc2nc3ccccc3s2)cc1 | 88.6% | 97.1% | 61.4% | 111% | 96.8% | 91.5% | 80.4% | 23.6% | 12.3% | 15.5% | 56.7% | 60% | 124% | 55.5% | 116% | 80% | 77.9% | 101% | 70.7% |
| COc1cc(-c2nc3cc(Cl)c(Cl)cc3[nH]2)ccc1OCC(=O)N=Nc1c(O)[nH]c2ccc(Cl)cc12 | -27.3% (active) | 45.7% | 0.477% (active) | 36.5% | 29.2% | 15.2% | 20.1% | -31.3% (active) | -27.8% (active) | -30.7% (active) | 10.4% | 2.5% (active) | 26.8% | 12.2% | -5.3% (active) | -0.308% (active) | -94.3% (active) | -14% (active) | 88.2% |
| CSc1nn2c(-c3ccc4ccccc4c3)ccnc2c1C#N | -7.77% (active) | 33.5% | 23.4% | -2.29% (active) | 16% | 22.4% | 21.9% | 41% | 28.5% | 13.8% | 24.1% | 23% | 46.7% | 1.79% (active) | 12.8% | – | -26% (active) | 33.6% | 2.07% (active) |
| Cc1ccc2nc(-c3ccc(C(=O)NNC(=S)Nc4ccccc4)cc3)[nH]c2c1 | 112% | 93.2% | 93.9% | 151% | 99.6% | 95.3% | 46.6% | 88.8% | 83.3% | 88.6% | 85.1% | 95.7% | 98.3% | 88.2% | 98.3% | 86.4% | 95% | 111% | 100% |
| CN(C)CCN1C(=O)c2cccc3c(/C=C/CN4C(=O)c5cccc6cccc(c56)C4=O)ccc(c23)C1=O | 104% | 109% | 79.9% | 121% | 72.7% | 91% | 81.4% | -44.1% (active) | 34.3% | -16.4% (active) | -31.4% (active) | -43.5% (active) | -69% (active) | -5.6% (active) | 109% | 89.4% | 114% | 82.6% | – |
